Data published in the supplement of paper PMC11732987, “Enantioselective OTUD7B fragment discovery through chemoproteomics screening and high-throughput optimisation” (Communications Chemistry, 2025).

Legend:
Assay in all cases: log2 ratio of Biotin-Ahx-Ub-VS probe labelling (fragment/DMSO); higher = less target engagement (more negative = stronger competition), active = hit call of the paper (q ≤ 0.05, log2 ratio ≤ -1)
Conditions in all cases: compound concentration: 200 uM; treatment time: 3 h
USP34 = USP34 (UniProt Q70CQ2)
Chain of USP34 (Q70CQ2 whole entry, the tested form may be a part): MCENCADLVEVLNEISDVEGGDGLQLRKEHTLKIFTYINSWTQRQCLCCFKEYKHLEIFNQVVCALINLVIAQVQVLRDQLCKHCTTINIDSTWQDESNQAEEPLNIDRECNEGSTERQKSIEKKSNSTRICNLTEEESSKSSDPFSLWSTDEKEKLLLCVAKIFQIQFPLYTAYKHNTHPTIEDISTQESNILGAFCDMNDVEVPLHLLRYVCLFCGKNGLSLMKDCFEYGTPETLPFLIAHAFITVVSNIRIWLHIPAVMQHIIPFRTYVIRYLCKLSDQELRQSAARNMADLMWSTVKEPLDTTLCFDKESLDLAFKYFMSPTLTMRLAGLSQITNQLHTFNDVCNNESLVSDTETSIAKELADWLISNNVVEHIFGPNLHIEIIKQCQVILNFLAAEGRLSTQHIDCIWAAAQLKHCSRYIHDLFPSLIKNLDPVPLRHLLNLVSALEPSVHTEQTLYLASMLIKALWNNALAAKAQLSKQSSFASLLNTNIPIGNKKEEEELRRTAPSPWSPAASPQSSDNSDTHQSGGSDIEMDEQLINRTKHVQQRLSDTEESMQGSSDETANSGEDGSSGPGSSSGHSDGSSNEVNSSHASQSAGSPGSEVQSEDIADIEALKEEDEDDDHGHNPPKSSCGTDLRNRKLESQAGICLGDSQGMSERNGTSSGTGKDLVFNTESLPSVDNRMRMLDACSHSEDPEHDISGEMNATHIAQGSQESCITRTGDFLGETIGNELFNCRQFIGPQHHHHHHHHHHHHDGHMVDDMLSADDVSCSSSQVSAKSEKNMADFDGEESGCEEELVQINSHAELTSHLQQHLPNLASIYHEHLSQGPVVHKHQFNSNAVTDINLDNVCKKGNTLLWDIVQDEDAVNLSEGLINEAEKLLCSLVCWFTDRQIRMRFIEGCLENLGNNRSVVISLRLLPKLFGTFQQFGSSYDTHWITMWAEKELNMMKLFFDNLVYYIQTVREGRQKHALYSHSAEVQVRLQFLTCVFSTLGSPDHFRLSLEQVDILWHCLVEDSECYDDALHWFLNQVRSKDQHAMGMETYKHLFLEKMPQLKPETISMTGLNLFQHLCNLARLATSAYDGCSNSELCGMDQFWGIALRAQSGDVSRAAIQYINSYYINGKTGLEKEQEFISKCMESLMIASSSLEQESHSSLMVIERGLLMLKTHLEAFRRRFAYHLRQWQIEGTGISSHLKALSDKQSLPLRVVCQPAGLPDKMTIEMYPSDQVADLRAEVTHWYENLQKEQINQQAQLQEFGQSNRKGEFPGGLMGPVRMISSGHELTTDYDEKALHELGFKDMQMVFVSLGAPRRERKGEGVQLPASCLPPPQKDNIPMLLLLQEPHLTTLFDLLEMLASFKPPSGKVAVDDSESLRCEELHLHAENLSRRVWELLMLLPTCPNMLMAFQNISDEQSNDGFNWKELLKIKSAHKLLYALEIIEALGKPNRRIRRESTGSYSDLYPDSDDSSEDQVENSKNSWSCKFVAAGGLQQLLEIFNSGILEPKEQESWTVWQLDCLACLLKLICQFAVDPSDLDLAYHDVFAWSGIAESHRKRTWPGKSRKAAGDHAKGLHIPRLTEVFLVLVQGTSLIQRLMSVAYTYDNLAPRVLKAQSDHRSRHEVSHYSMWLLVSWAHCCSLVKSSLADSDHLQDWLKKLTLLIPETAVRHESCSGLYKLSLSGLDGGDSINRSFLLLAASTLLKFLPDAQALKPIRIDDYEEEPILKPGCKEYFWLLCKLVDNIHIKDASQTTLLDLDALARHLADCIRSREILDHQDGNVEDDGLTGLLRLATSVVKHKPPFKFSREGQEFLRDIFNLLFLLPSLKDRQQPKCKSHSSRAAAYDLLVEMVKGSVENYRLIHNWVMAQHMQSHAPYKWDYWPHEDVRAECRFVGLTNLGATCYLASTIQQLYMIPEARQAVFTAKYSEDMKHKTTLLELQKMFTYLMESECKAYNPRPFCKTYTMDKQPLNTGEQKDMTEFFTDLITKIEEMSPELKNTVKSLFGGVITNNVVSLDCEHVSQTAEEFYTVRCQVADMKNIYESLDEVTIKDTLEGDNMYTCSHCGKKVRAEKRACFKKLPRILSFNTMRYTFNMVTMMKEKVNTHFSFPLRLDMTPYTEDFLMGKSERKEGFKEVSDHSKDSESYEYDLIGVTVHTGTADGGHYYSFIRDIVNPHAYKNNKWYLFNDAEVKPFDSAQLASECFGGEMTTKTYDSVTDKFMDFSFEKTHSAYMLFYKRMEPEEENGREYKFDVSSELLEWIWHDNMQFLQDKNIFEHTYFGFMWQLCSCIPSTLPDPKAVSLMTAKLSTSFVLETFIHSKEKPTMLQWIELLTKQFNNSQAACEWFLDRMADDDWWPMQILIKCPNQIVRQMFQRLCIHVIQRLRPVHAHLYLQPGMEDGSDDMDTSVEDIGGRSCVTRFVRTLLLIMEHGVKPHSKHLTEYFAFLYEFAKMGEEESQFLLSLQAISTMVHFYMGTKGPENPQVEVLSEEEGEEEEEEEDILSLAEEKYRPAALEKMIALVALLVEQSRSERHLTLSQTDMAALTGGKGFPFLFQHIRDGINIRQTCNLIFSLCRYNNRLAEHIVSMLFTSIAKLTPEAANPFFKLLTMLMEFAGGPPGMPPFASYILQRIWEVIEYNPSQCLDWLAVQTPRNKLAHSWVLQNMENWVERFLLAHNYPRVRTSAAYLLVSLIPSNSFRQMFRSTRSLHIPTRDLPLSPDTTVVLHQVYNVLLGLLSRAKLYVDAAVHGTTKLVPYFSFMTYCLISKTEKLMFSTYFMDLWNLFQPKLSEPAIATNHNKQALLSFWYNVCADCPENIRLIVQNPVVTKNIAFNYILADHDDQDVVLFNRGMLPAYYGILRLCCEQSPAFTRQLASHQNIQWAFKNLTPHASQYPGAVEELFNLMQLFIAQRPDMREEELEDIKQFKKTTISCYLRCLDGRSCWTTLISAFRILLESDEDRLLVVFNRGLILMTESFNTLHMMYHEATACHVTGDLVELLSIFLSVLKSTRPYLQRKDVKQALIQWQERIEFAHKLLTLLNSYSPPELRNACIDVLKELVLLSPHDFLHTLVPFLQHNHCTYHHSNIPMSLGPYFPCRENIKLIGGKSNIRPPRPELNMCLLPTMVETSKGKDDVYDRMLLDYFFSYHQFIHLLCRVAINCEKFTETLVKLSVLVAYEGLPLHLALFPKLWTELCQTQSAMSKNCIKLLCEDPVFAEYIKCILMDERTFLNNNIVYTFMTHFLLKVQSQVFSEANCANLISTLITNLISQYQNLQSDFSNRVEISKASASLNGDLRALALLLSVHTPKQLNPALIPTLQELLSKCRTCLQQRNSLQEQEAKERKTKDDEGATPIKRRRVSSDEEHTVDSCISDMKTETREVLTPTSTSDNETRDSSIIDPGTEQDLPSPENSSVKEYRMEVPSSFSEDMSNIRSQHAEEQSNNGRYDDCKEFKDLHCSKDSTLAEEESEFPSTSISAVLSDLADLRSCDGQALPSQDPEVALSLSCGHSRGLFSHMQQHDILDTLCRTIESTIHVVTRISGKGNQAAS
Procedure, shortened: (§1)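 Triplicate samples of HEK293T lysate, 495 µg each, received fragment at 200 µM or vehicle for 3 h, followed by Biotin-Ahx-Ub-VS (0.5 µM final) for 1 h. After NeutrAvidin enrichment of labelled DUBs and LysC/trypsin digestion, peptides were run by diaPASEF LC-MS/MS. The values are average log2 fragment/vehicle ratios from global-median-normalised Spectronaut label-free quantities, tested by unpaired t-test on proteins having ≥2 unique peptides.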

USP36 = target: T1, USP36 (UniProt Q9P275)
T1 sequence (whole entry): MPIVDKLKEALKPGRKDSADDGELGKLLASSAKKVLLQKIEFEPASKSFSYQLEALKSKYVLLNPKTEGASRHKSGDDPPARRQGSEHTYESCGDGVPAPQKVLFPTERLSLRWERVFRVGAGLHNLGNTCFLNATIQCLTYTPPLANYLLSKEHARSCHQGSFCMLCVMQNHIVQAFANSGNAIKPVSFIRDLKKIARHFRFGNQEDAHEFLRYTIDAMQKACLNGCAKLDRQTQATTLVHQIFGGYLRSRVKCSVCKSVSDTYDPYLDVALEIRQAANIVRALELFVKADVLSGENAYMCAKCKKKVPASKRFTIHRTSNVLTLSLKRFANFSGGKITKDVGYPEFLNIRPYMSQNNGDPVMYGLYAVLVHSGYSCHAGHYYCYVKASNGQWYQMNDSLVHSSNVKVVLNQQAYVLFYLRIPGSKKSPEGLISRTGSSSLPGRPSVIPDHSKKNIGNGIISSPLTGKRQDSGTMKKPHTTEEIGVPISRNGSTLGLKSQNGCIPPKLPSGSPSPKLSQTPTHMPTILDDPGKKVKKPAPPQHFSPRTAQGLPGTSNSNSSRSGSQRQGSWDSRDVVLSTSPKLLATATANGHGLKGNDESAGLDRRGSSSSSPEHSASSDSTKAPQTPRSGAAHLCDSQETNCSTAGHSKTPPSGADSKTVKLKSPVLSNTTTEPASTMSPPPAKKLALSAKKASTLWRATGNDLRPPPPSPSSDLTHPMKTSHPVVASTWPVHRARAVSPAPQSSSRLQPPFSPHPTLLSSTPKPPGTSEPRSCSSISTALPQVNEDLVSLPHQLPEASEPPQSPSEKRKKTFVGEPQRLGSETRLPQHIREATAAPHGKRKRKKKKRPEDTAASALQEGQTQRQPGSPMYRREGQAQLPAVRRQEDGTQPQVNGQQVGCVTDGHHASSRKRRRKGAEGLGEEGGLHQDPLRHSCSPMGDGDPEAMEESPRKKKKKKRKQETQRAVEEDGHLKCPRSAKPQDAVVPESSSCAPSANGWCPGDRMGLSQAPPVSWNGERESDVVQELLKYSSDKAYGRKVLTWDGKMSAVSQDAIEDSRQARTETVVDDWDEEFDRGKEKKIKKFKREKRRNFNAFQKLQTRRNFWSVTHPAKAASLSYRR
Procedure, shortened: as §1

USP38 = target: T2, USP38 (UniProt Q8NB14)
T2 sequence (whole entry): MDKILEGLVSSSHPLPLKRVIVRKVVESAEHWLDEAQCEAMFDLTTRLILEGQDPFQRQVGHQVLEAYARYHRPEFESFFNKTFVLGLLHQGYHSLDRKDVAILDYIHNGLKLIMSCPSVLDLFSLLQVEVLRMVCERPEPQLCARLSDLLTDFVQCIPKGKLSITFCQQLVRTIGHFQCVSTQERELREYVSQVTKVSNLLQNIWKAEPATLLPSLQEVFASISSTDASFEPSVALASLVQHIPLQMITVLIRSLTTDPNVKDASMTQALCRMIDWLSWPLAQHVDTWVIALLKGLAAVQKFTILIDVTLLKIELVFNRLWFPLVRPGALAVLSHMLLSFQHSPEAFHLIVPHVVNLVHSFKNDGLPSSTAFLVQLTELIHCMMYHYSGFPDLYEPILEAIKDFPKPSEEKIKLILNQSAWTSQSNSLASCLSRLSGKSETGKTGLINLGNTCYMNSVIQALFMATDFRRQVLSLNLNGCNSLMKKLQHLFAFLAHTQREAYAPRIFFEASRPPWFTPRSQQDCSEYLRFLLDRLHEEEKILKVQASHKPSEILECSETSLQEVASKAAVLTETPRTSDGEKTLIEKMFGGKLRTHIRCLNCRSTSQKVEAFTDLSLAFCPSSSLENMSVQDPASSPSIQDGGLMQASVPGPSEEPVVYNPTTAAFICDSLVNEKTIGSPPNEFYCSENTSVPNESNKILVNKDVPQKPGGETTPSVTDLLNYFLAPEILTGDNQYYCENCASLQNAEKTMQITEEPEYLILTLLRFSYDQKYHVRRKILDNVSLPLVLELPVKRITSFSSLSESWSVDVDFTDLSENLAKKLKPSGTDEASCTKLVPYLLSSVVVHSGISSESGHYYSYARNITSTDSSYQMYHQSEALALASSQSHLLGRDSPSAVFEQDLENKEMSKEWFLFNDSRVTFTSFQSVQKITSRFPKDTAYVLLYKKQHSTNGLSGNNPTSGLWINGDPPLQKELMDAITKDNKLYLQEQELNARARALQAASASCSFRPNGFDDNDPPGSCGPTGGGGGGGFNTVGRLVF
Procedure, shortened: as §1

USP39 = target: T3, USP39 (UniProt Q53GS9)
T3 sequence (whole entry): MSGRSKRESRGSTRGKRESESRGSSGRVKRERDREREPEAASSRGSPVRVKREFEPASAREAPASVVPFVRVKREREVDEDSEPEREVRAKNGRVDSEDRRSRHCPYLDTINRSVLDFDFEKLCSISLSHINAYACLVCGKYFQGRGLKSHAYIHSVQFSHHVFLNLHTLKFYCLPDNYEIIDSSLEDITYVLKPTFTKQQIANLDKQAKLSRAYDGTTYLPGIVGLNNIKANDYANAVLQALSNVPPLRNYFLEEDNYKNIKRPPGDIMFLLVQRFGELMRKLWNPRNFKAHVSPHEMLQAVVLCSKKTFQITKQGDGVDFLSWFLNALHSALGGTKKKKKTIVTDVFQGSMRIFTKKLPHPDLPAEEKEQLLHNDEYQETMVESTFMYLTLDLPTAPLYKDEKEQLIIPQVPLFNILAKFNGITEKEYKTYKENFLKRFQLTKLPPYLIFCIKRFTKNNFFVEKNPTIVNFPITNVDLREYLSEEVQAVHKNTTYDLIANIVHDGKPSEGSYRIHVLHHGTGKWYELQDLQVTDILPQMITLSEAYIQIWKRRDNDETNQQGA
Procedure, shortened: as §1

USP4 = target: T4, USP4 (UniProt Q13107)
T4 sequence (whole entry): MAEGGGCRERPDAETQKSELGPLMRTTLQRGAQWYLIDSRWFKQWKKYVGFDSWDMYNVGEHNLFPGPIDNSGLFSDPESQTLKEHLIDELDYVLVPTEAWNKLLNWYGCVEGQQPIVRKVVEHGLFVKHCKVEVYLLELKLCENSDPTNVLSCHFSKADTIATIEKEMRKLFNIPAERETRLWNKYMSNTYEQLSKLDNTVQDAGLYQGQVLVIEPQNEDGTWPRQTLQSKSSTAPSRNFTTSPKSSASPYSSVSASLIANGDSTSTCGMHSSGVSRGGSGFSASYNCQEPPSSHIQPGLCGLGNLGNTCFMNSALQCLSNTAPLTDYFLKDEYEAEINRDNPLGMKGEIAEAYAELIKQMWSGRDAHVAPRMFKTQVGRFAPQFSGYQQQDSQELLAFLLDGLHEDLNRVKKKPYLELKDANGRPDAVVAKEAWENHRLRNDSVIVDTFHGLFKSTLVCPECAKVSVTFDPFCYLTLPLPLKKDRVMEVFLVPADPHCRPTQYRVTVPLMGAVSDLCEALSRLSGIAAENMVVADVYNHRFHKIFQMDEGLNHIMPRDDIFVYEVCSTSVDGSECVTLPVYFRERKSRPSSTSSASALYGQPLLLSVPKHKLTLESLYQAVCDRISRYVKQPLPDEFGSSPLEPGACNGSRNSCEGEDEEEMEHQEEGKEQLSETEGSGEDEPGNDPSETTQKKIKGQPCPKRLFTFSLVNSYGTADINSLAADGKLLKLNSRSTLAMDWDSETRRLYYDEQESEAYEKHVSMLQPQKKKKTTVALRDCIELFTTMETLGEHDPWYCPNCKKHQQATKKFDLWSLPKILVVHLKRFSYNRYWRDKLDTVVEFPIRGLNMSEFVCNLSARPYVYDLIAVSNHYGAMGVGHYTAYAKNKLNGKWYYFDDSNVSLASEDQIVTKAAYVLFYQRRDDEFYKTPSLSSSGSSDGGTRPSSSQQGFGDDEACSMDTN
Procedure, shortened: as §1

Measured: log2 ratio of Biotin-Ahx-Ub-VS probe labelling

C[C@@H](NC(=O)CCl)c1cccc(C#N)c1
inactive: USP34 -0.444 | USP36 0.00395 | USP38 -0.0294 | USP39 0.198 | USP4 0.0193
